# Measurements published in PubChem BioAssay (NCATS).
# Inconclusive results are not listed. A number with no mark means an inactive call. Active and inactive are the calls of the source. Calls follow the shape of the dose curve; as a rule, active = well fitted inhibition curve with a large enough effect; inconclusive = small, poorly fitted or top-dose-only effect; inactive = no such curve, though single readings can be large or run the other way.
# Assay: qHTS assay to identify inhibitors of the type 1 interferon - major histocompatibility complex class I in skeletal muscle: Counter screen cell viability and HiBit confirmation (AID 1347412); also: nearly all actives have a fitted effect of over 60% in size
# Conditions: iHSKM muscle cells + IFN-b, HiBiT or CellTiter-Glo, 24 h; Viability
# Summary of the method: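 Myoblasts (C25cl48, HLA-B HiBiT) seeded in medium without dexamethasone, IFN-b 4 ng/ml added except unstimulated columns; 1 hr later compounds pinned (12-pt 1:3, top 46 uM final). Incubated 24 hrs, lysed 10 min, luminescence measured.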
# % is scaled to controls: 0 for no effect and ±100 for the full control effect; potency is read from the fitted curve at half-maximal effect.
row,Structure (SMILES),Potency
1,C[C@@H](Oc1cc(-c2cnn(C3CCNCC3)c2)cnc1N)c1c(Cl)ccc(F)c1Cl,27.9 µM (active)
2,CN1CCC(CNc2ccc3ncc(-c4cccc(OC(F)(F)F)c4)n3n2)CC1,31.3 µM (active)
3,Cc1cc(CN2CCN(c3c(Br)cnc4nc(-c5ccc(N6CCN(C)CC6)cc5)[nH]c34)CC2)no1,11.1 µM (active)
4,CNC(=O)c1c(F)cccc1Nc1nc(Nc2cc3c(cc2OC)CCN3C(=O)CN(C)C)nc2[nH]ccc12,24.9 µM (active)

# Same assay, conditions: iHSKM muscle cells + IFN-b, HiBiT or CellTiter-Glo, 24 h; Viability; at 45.9 µM (top of the series)
row,Structure (SMILES),"activity change, negative = inhibition"
1,Cc1nc(Nc2n[nH]c3c2CN(C(=O)N[C@H](CN(C)C)c2ccccc2)C3(C)C)c2sccc2n1,5.01%
2,Cc1[nH]nc2ccc(-c3cncc(OC[C@@H](N)Cc4ccccc4)c3)cc12,-12.9%
3,Cc1ccc(C(N)=O)cc1Nc1nccc(-c2cn(C(C)C)c3cnccc23)n1,26.3%
4,CCOC(=O)C1=C(C)NC2=C(C(=O)CC(C)(C)C2)C1c1ccc(-c2ccccc2)cc1 (stereo not given),-16.2%
5,CC(C)CC(=O)Nc1n[nH]c2c1CN(C(=O)C1CCN(C)CC1)C2(C)C,10.8%
6,CN1CCN(Cc2ccc(NC(=O)Nc3ccc(Oc4cc(NC(=O)C5CC5)ncn4)cc3)cc2C(F)(F)F)CC1,13.9%
